# Measured values published in PubChem BioAssay (EPA / NIEHS).
# Calls of active or inactive are those of the source. Rule for the calls: active = hit-call score of the fitted dose curve at least 0.9, where 1 is the maximum; inactive = score below 0.9.
# Key:
# [1] = BSK_BT_Bcell_Proliferation: Viability Assessment in the BioMAP Diversity Plus: BT Assay for B cell Proliferation (AID 2284227); settings: primary human B cells with PBMC
# In short: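 Read-out is absorbance at 560 nm from sulforhodamine B staining of total protein, reflecting relative cell numbers in a human B cell and PBMC co-culture after 72 h of chemical exposure. Values were referenced to DMSO.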
# [2] = read-out: Interleukin 6 (IL6), IL6 (gene 3569); test: BSK_BT_xIL6: BioMAP Diversity Plus: BT Assay for Interleukin 6 (IL6) Biomarker Activity (AID 2284228); settings: primary human B cells with PBMC
# In short: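 Readout: secreted IL-6 via Luminex xMAP multiplex, 24 h post-dosing. System: primary human B cells co-cultured with PBMC. Signal change scored relative to DMSO vehicle, positive fitting direction.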
# [3] = read-out: Interleukin 17A (IL17A), IL17A (gene 3605); test: BSK_BT_xIL17A: BioMAP Diversity Plus: BT Assay for Interleukin 17A (IL17A) Biomarker Activity (AID 2284229); settings: primary human B cells with PBMC
# In short: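 Luminex xMAP readout of secreted IL-17A; human B cell + PBMC co-culture; 24 h post-dose; positive-direction fit vs DMSO negative control.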
# [4] = read-out: Vascular cell adhesion molecule 1 (VCAM1), VCAM1 (gene 7412); test: BSK_MyoF_VCAM1: BioMAP Diversity Plus: MyoF Assay for Vascular cell adhesion molecule 1 (VCAM1) Biomarker Activity (AID 2284231); settings: primary human lung fibroblasts
# In short: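 MyoF system, lung fibroblasts; 24 h post-dose; VCAM-1 by ELISA; gain-of-signal fit vs DMSO baseline.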
# [5] = read-out: Collagen I, COL1A1 (gene 1277); test: BSK_MyoF_CollagenI: BioMAP Diversity Plus: MyoF Assay for Collagen I Biomarker Activity (AID 2284238); settings: primary human lung fibroblasts
# In short: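 ELISA readout of Collagen I after 24 h chemical treatment of primary human lung fibroblast cultures; gain of signal scored relative to DMSO vehicle baseline.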
# [6] = read-out: Collagen III, COL3A1 (gene 1281); test: BSK_MyoF_CollagenIII: BioMAP Diversity Plus: MyoF Assay for Collagen III Biomarker Activity (AID 2284239); settings: primary human lung fibroblasts
# In short: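 Lung fibroblast culture; 24 h compound exposure; collagen III by ELISA; gain-of-signal fit vs DMSO baseline.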
# [7] = read-out: Interleukin 17F (IL17F), IL17F (gene 112744); test: BSK_BT_xIL17F: BioMAP Diversity Plus: BT Assay for Interleukin 17F (IL17F) Biomarker Activity (AID 2284243); settings: primary human B cells with PBMC
# In short: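 Secreted IL-17F, read on LumineX xMAP beads, was taken as the endpoint. Cultures combined human B cells and peripheral blood mononuclear cells, sampled 24 hours after dosing, with DMSO serving as negative control.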
# [8] = read-out: Actin alpha 1 (ACTA1), ACTA1 (gene 58); test: BSK_MyoF_ACTA1: BioMAP Diversity Plus: MyoF Assay for Actin alpha 1 (ACTA1) Biomarker Activity (AID 2284244); settings: primary human lung fibroblasts
# In short: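 Measured by ELISA: alpha-smooth muscle actin in human primary lung fibroblasts 24 h after dosing, with DMSO as baseline and upward signal change as the fitted direction.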
# [9] = read-out: Interleukin 2 (IL2), IL2 (gene 3558); test: BSK_BT_xIL2: BioMAP Diversity Plus: BT Assay for Interleukin 2 (IL2) Biomarker Activity (AID 2284245); settings: primary human B cells with PBMC
# In short: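 Secreted interleukin-2 from human B cell/PBMC co-cultures, measured 24 h post-dosing by Luminex multiplex immunoassay. Upward-direction curve fitting against DMSO baseline.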
# [10] = read-out: Basic fibroblast growth factor (bFGF), FGF2 (gene 2247); test: BSK_MyoF_bFGF: BioMAP Diversity Plus: MyoF Assay for Basic fibroblast growth factor (bFGF) Biomarker Activity (AID 2284246); settings: primary human lung fibroblasts
# In short: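 In this multiplexed cell system, lung fibroblasts (human primary) receive test chemical for 24 h before ELISA detection of bFGF; DMSO defines baseline and the analysis direction is positive.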
# [11] = read-out: Collagen IV, COL4A1 (gene 1282); test: BSK_MyoF_CollagenIV: BioMAP Diversity Plus: MyoF Assay for Collagen IV Biomarker Activity (AID 2284247); settings: primary human lung fibroblasts
# In short: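 Activity is scored as a signal increase over DMSO in an ELISA for Collagen IV, measured on human lung fibroblasts at 24 h after chemical treatment. Cytotoxicity is checked in parallel cultures by sulforhodamine B total-protein staining.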
# [12] = read-out: Plasminogen activator inhibitor-1 (PAI1), SERPINE1 (gene 5054); test: BSK_MyoF_PAI1: BioMAP Diversity Plus: MyoF Assay for Plasminogen activator inhibitor-1 (PAI1) Biomarker Activity (AID 2284256); settings: primary human lung fibroblasts;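 for outcome: PAI-1 protein level measured by ELISA in fibroblast cultures; PAI-1 read 24 h after compound addition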
# In short: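 MyoF lung fibroblasts, human primary; compound 24 h; PAI-1 ELISA; positive-direction fit vs DMSO baseline; parallel SRB total-protein staining for cytotoxicity.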
# [13] = read-out: Interleukin-8 (IL8), CXCL8 (gene 3576); test: BSK_MyoF_IL8: BioMAP Diversity Plus: MyoF Assay for Interleukin-8 (IL8) Biomarker Activity (AID 2284261); settings: primary human lung fibroblasts
# In short: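 Lung fibroblasts (human primary) → chemical exposure → 24 h → IL-8 measured by ELISA. Signal increase scored versus DMSO control.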
# Decorin, DCN (gene 1634) = test: BSK_MyoF_Decorin: BioMAP Diversity Plus: MyoF Assay for Decorin Biomarker Activity (AID 2284265); settings: primary human lung fibroblasts
# In short: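 ELISA readout of decorin, 24 h post-dosing; primary human lung fibroblast (MyoF) culture; gain-of-signal fit vs DMSO baseline.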
smiles,measurement,setting,value
C=C[Si](OCC)(OCC)OCC,outcome,[1],inactive
same,outcome,[2],inactive
same,outcome,[3],inactive
same,outcome,[4],inactive
same,outcome,[5],inactive
same,outcome,[6],inactive
same,outcome,[7],inactive
same,outcome,[8],inactive
same,outcome,[9],inactive
same,outcome,[10],inactive
same,outcome,[11],inactive
same,outcome,[12],inactive
same,outcome,[13],inactive
same,outcome,"Decorin, DCN (gene 1634)",inactive
BrC1CCC(Br)C(Br)CCC(Br)C(Br)CCC1Br (stereo not given),AC50,[1],28.4 µM (active)
same,outcome,[2],inactive
same,AC50,[3],17.4 µM (active)
same,outcome,[4],inactive
same,outcome,[5],inactive
same,outcome,[6],inactive
same,AC50,[7],25 µM (active)
same,outcome,[8],inactive
same,AC50,[9],25.2 µM (active)
same,outcome,[10],inactive
same,outcome,[11],inactive
same,outcome,[12],inactive
same,outcome,[13],inactive
same,outcome,"Decorin, DCN (gene 1634)",inactive
C=C(C)C(=O)O[C@H]1C[C@@H]2CC[C@@]1(C)C2(C)C,outcome,[1],inactive
same,outcome,[2],inactive
same,outcome,[3],inactive
same,AC50,[4],33.6 µM (active)
same,AC50,[5],29.2 µM (active)
same,AC50,[6],31.9 µM (active)
same,outcome,[7],inactive
same,AC50,[8],33.1 µM (active)
same,outcome,[9],inactive
same,AC50,[10],31.3 µM (active)
same,AC50,[11],25 µM (active)
same,AC50,[12],29.5 µM (active)
same,outcome,[13],inactive
same,AC50,"Decorin, DCN (gene 1634)",31.7 µM (active)
CN(CCOc1ccc(CC2SC(=O)NC2=O)cc1)c1ccccn1 (stereo not given),outcome,[1],inactive
same,outcome,[2],inactive
same,outcome,[3],inactive
same,AC50,[4],3.97 µM (active)
same,AC50,[5],0.016 µM (active)
same,outcome,[6],inactive
same,outcome,[7],inactive
same,outcome,[8],inactive
same,outcome,[9],inactive
same,outcome,[10],inactive
same,AC50,[11],0.111 µM (active)
same,AC50,[12],0.0541 µM (active)
same,outcome,[13],inactive
same,outcome,"Decorin, DCN (gene 1634)",inactive
O=C1CCCCCCCCCCCCCCO1,AC50,[1],34.9 µM (active)
same,AC50,[2],30.4 µM (active)
same,AC50,[3],25.2 µM (active)
same,AC50,[4],20 µM (active)
same,AC50,[5],8.87 µM (active)
same,AC50,[6],20 µM (active)
same,AC50,[7],31.2 µM (active)
same,AC50,[8],13.9 µM (active)
same,AC50,[9],32.9 µM (active)
same,outcome,[10],inactive
same,outcome,[11],inactive
same,outcome,[12],inactive
same,outcome,[13],inactive
same,outcome,"Decorin, DCN (gene 1634)",inactive
CCCCC/C=C/C=C/C=O,AC50,[1],20.1 µM (active)
same,AC50,[2],27.4 µM (active)
same,AC50,[3],20 µM (active)
same,AC50,[4],34.9 µM (active)
same,AC50,[5],32.4 µM (active)
same,AC50,[6],32.2 µM (active)
same,AC50,[7],30.7 µM (active)
same,AC50,[8],31.6 µM (active)
same,AC50,[9],31.4 µM (active)
same,AC50,[10],36.8 µM (active)
same,AC50,[11],10.5 µM (active)
same,AC50,[12],29.4 µM (active)
same,outcome,[13],inactive
same,AC50,"Decorin, DCN (gene 1634)",20 µM (active)
CNC[C@H](O)c1cccc(O)c1,outcome,[1],inactive
same,outcome,[2],inactive
same,outcome,[3],inactive
same,outcome,[4],inactive
same,outcome,[5],inactive
same,AC50,[6],0.016 µM (active)
same,outcome,[7],inactive
same,outcome,[8],inactive
same,outcome,[9],inactive
same,outcome,[10],inactive
same,outcome,[11],inactive
same,outcome,[12],inactive
same,outcome,[13],inactive
same,outcome,"Decorin, DCN (gene 1634)",inactive
CCn1c2ccccc2c2cc(N)ccc21,AC50,[1],13.1 µM (active)
same,AC50,[2],11.6 µM (active)
same,outcome,[3],inactive
same,outcome,[4],inactive
same,outcome,[5],inactive
same,outcome,[6],inactive
same,outcome,[7],inactive
same,outcome,[8],inactive
same,outcome,[9],inactive
same,outcome,[10],inactive
same,outcome,[11],inactive
same,outcome,[12],inactive
same,outcome,[13],inactive
same,outcome,"Decorin, DCN (gene 1634)",inactive
O=[N+]([O-])c1cc(C(F)(F)F)ccc1Cl,outcome,[1],inactive
same,outcome,[2],inactive
same,outcome,[3],inactive
same,outcome,[4],inactive
same,outcome,[5],inactive
same,outcome,[6],inactive
same,outcome,[7],inactive
same,outcome,[8],inactive
same,outcome,[9],inactive
same,outcome,[10],inactive
same,outcome,[11],inactive
same,AC50,[12],0.11 µM (active)
same,outcome,[13],inactive
same,outcome,"Decorin, DCN (gene 1634)",inactive
C#C[C@]1(O)CC[C@H]2[C@@H]3CCC4=Cc5oncc5C[C@]4(C)[C@H]3CC[C@@]21C,AC50,[1],33.1 µM (active)
same,outcome,[2],inactive
same,AC50,[3],24.4 µM (active)
same,AC50,[4],20 µM (active)
same,outcome,[5],inactive
same,AC50,[6],28.1 µM (active)
same,AC50,[7],25.3 µM (active)
same,outcome,[8],inactive
same,AC50,[9],28.6 µM (active)
same,AC50,[10],30.8 µM (active)
same,outcome,[11],inactive
same,AC50,[12],3.97 µM (active)
same,outcome,[13],inactive
same,outcome,"Decorin, DCN (gene 1634)",inactive
